# About 460 (31%) of roughly 1,500 compounds were called active. Roughly 1% stayed inconclusive and do not appear here. These entries were drawn from the full list. Results with a measured potency or affinity are listed apart. Unmarked numbers belong to inactive results.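 The calls were made as follows: active = curve reaches 40% activation over neutral controls at an AC40 no higher than the top valid tested concentration; inconclusive = no clear call, values can overlap the other calls; inactive = signal moving opposite to the expected increase, and the rest.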
# Test: GLuc-reported insulin release enhancers, glucose-stimulated beta cells – cell-based, INS-1E, Gaussia luciferase, luminescence, cherry-pick, set 2, dose response (AID 977607);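 also: 0% = median of the plate neutral control wells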
# Conditions: INS-1E GLuc insulin secretion reporter, 2-3 h, hits give high values
# [1] = at 35 µM, 100% = signal doubled over neutral wells unless noted
smiles,measurement,setting,value
COC(=O)c1c(C)oc(C)c1S(=O)(=O)Nc1ccc(C(C)C)cc1,max activation,[1],-24.4%
Cc1ccc(-c2cnc3cccnn23)cc1F,max activation,[1],"39% [at 0.015 µM, 100% = signal doubled over neutral wells]"
COC(=O)c1ccc(Oc2ccc(C(F)(F)F)cn2)cc1,max activation,[1],"-19.1% [at 0.135 µM, 100% = signal doubled over neutral wells]"
Cc1nc2c(-c3ccc(F)cc3)cnn2c2c1CCC2,max activation,[1],"-15.5% [at 0.0016 µM, 100% = signal doubled over neutral wells]"
COC(=O)C[C@@H]1C=C[C@H](NC(=O)Cc2ccccn2)[C@@H](CO)O1,max activation,[1],"-17.5% [at 0.015 µM, 100% = signal doubled over neutral wells]"
COCCNC(=O)CCCn1c(=O)c2ccccc2n(Cc2ccccc2C#N)c1=O,max activation,[1],"-20.3% [at 0.015 µM, 100% = signal doubled over neutral wells]"
CCc1c(C(=O)Nc2ccc(C)c(C)c2)[nH]c(C)c1C(C)=O,max activation,[1],"-21.4% [at 11 µM, 100% = signal doubled over neutral wells]"
COc1ccc(S(=O)(=O)N2CCC(C(=O)NCc3ccccn3)CC2)cc1OC,max activation,[1],"32.9% [at 3.8 µM, 100% = signal doubled over neutral wells]"
CCN(c1ccccc1)S(=O)(=O)c1ccc(OC)c(OC)c1,max activation,[1],12.1%
COc1ccc(N2CCN(S(=O)(=O)c3ccc(-c4cc(C)no4)s3)CC2)cc1,max activation,[1],"-17.8% [at 0.135 µM, 100% = signal doubled over neutral wells]"
COc1ccc(-c2cc(C(=O)N(C)Cc3ccc(OC)c(OC)c3OC)c3ccccc3n2)cc1OC,max activation,[1],"13.2% [at 11 µM, 100% = signal doubled over neutral wells]"
COc1ccc(CN(C)C(=O)c2cc(-c3ccc(OC)c(OC)c3)nc3ccccc23)c(OC)c1,max activation,[1],-23.5%
c1cn2cc(-c3ccc(CN4CCOCC4)cc3)ccc2n1,max activation,[1],"-25.5% [at 3.8 µM, 100% = signal doubled over neutral wells]"
O=c1[nH]c2cc(Cl)ccc2n(CCNc2ncc(C(F)(F)F)cc2Cl)c1=O,max activation,[1],"-28.9% [at 3.8 µM, 100% = signal doubled over neutral wells]"
COc1ccc(-c2cc3nc4ccccc4n3c(N)c2C#N)cc1,max activation,[1],"-29% [at 0.135 µM, 100% = signal doubled over neutral wells]"
O=C(O)c1ccc(-c2nc(-c3ccccc3)c(-c3cccs3)[nH]2)cc1,max activation,[1],"6.45% [at 1.2 µM, 100% = signal doubled over neutral wells]"
COc1ccc(-c2ocnc2C(=O)Nc2ccc(N3CCOCC3)cc2N2CCOCC2)cc1OC,max activation,[1],-29.2%
COc1ccc(C2CC(c3ccc(OC)c(OC)c3)=NN2C(=O)c2ccccc2)cc1 (stereo unspecified),max activation,[1],"-8.01% [at 0.0016 µM, 100% = signal doubled over neutral wells]"
O=c1c2ccccc2c(-c2ccccc2)nn1-c1ccccn1,max activation,[1],-14.4%
COc1ccccc1Cn1c(=O)oc2ccccc21,max activation,[1],"-27.7% [at 0.005 µM, 100% = signal doubled over neutral wells]"
COc1ccc(CNC(=O)C2Cc3c(-c4cccc(F)c4)ccnc3O2)cc1OC (stereo unspecified),max activation,[1],"-18.6% [at 0.015 µM, 100% = signal doubled over neutral wells]"
COc1cc2c3nnc(-c4ccccc4)c-3cn(Cc3ccccc3F)c2cc1OC,max activation,[1],"-22.1% [at 0.135 µM, 100% = signal doubled over neutral wells]"
FC(F)(F)c1ccc(Cl)c(-n2c(Cc3cccs3)n[nH]c2=S)c1,max activation,[1],"-14.3% [at 0.005 µM, 100% = signal doubled over neutral wells]"
COc1ccc(/C=C2/SC(=O)N(NS(=O)(=O)c3ccccc3)C2=S)cc1OC,max activation,[1],"-21.6% [at 0.015 µM, 100% = signal doubled over neutral wells]"
CC1(C)CCCC(C)(C)N1CC(O)COCCOc1ccc(Br)cc1 (stereo unspecified),max activation,[1],-12.4%
CCS(=O)(=O)c1nc(S(=O)(=O)c2ccc(C)cc2)c(N2CCC(O)CC2)s1,max activation,[1],"-18.3% [at 0.42 µM, 100% = signal doubled over neutral wells]"
Cc1ccnc(NS(=O)(=O)c2ccc(NC(=O)CCc3ccccc3)cc2)n1,max activation,[1],"33.7% [at 1.2 µM, 100% = signal doubled over neutral wells]"
Cc1ccc2c(=O)cc(C(=O)NC3CCS(=O)(=O)C3)oc2c1C (stereo unspecified),max activation,[1],"-12.4% [at 0.046 µM, 100% = signal doubled over neutral wells]"
COc1ccc2oc(C(=O)Nc3nnc(C)s3)c(C)c2c1,max activation,[1],"-20% [at 0.015 µM, 100% = signal doubled over neutral wells]"
CCC(=O)Nc1ccc(C(=O)N/N=C/c2cccnc2)cc1,max activation,[1],"-26.1% [at 3.8 µM, 100% = signal doubled over neutral wells]"
CCc1nc(N)nc(N)c1-c1ccc(Cl)c(N=[N+]=[N-])c1,max activation,"at 0.046 µM, 100% = signal doubled over neutral wells",-14.5%
same,max activation,"at 1.2 µM, 100% = signal doubled over neutral wells",-22.8%
Cc1ccc(-c2csc(NC(=O)CCCc3cccs3)n2)cc1,max activation,[1],"22% [at 0.42 µM, 100% = signal doubled over neutral wells]"
CCCc1nc2n[nH]c(N)c2c2c1COC(C)(C)C2,max activation,[1],19.9%
COc1ccc(CN(C)C(=O)COc2cccc(-n3cnnn3)c2)cc1OC,max activation,[1],25.6%
COc1ccccc1CNS(=O)(=O)c1cc(-c2cc(C)no2)ccc1C(C)C,max activation,[1],-29.2%
COc1ccc(-c2cc(C(=O)N3CCCCCC3)no2)cc1OC,max activation,[1],"-22% [at 3.8 µM, 100% = signal doubled over neutral wells]"
COCCNC(=O)c1ccc(N(C)S(=O)(=O)c2ccc(OC)c(OC)c2)cc1,max activation,[1],"19.5% [at 0.005 µM, 100% = signal doubled over neutral wells]"
O=C(N/N=C/c1cc(Cl)ccc1O)c1ccc(Br)cc1,max activation,[1],"-24.4% [at 3.8 µM, 100% = signal doubled over neutral wells]"
C=CCc1cccc(/C=N/NC(=O)CCC(=O)Nc2ccc(C)cc2)c1O,max activation,[1],-34.3%
Cc1nc2ccccc2c(=O)n1/N=C/c1ccc(N(C)C)cc1,max activation,[1],"-10.6% [at 1.2 µM, 100% = signal doubled over neutral wells]"
CCc1nc2c(OCCC3CCCCC3)cccn2c1N(C)C(=O)c1ccco1,max activation,[1],-35%
Cc1ccccc1CN(C)Cc1cc(=O)oc2c(C)c(C)ccc12,max activation,[1],-33.3%
O=C(c1ccccc1)N(C(=O)c1ccccc1)N1CCCC1,max activation,[1],"28.2% [at 0.046 µM, 100% = signal doubled over neutral wells]"
O=C(O)CCN1c2ccccc2Sc2ccccc21,max activation,[1],"-23% [at 3.8 µM, 100% = signal doubled over neutral wells]"
COc1ccc(/C=N/Nc2ncnc3c2[nH]c2ccccc23)c(OC)c1OC,max activation,[1],"-28.4% [at 0.005 µM, 100% = signal doubled over neutral wells]"
O=C(CCc1ccccc1)NNC(=O)COc1ccccc1Cl,max activation,[1],"22.3% [at 0.42 µM, 100% = signal doubled over neutral wells]"
c1ccc2c(N3CCCCC3)nc(N3CCCC3)nc2c1,max activation,[1],34.7%
O=S(=O)(N1CCOCC1)n1c(Cc2ccccc2)nc2ccccc21,max activation,[1],"-18.5% [at 0.046 µM, 100% = signal doubled over neutral wells]"
CCOC(=O)C1CCCN(C(=O)c2cccnc2Oc2ccccc2)CC1 (stereo unspecified),max activation,[1],"48.6% [at 1.2 µM, 100% = signal doubled over neutral wells]"
COc1ccc(CCNCc2cc3ccc(C)cc3[nH]c2=O)cc1OC,max activation,[1],"20.9% [at 11 µM, 100% = signal doubled over neutral wells]"
COC(=O)[C@]1(Cc2ccccc2)N[C@H](CN(C)C(=O)Nc2ccc(C)cc2)[C@@H]2C(=O)N(C)C(=O)[C@@H]21,max activation,[1],"-13.8% [at 11 µM, 100% = signal doubled over neutral wells]"
O=C(Nc1ccc(S(=O)(=O)N2CCOCC2)cc1)c1ccc(=O)[nH]c1,max activation,[1],"-14.6% [at 0.046 µM, 100% = signal doubled over neutral wells]"
O=C(NCc1ccc(Cl)cc1)c1cc(=O)[nH]c2ccc(S(=O)(=O)N3CCOCC3)cc12,max activation,[1],"27.5% [at 0.005 µM, 100% = signal doubled over neutral wells]"
CCN(Cc1ccccc1)S(=O)(=O)c1ccccc1Br,max activation,[1],-30.7%
CC/C(O)=C1\C(=O)CC(C)(C)CC1=Nc1ccccc1C,max activation,[1],"-12.4% [at 0.046 µM, 100% = signal doubled over neutral wells]"
